# Experimental data as given in ChEMBL document CHEMBL4513216, “Probing the Open Global Health Chemical Diversity Library for Multistage-Active Starting Points for Next-Generation Antimalarials” (ACS Infect Dis, 2020).
# Hit rate of the full screen: of about 65,000 compounds, about 2,100 (3.2%) showed an effect of 50% or more. The median lay at about -52%. The sample holds strong results, similar compounds and a random draw of the others, so the mix is not that of the screen.
# System: Plasmodium falciparum
# Assay: Screen against P. falciparum Asexual Blood Stage (ABS), at 5uM
# Format: functional, Dd2
# Settings: tested at 5 uM
row,Structure (SMILES),INHIBITION [%]
1,OC[C@H]1CN(Cc2c(Cl)cncc2Cl)C[C@H]1CN1CCOCC1,-53.1
2,O=C(C1CC1)N1CCCC1C1CCN(Cc2ccccc2)CC1 (centres undefined),-40.8
3,N#Cc1cccc(C(=O)N2CCCC(O)(CO)CC2)c1 (centres undefined),-41.3
4,CN1[C@@H]2CC[C@H]1CN(c1nc(-c3ccncc3)nc3c1cnn3C)CC2,-86.6
5,COCCN1C[C@H]2[C@@H](C1)N(Cc1cnn(C)c1)CC[C@H]2OC,-59.7
6,CN(C)C(=O)N1CC2(CCNCC2)c2cc(Cl)ccc21,25.5
7,CSCc1cc(F)ccc1CNC(=O)N1CCCC(CO)C1 (centres undefined),-126
8,O=C1N(Cc2cccc(F)c2F)CCCC1(O)CNC1CCCC1 (centres undefined),60.2
9,Cc1[nH]c(=O)[nH]c(=O)c1CN1CCCC(CCc2ccc(F)cc2F)C1 (centres undefined),52
10,CC(NCc1cccnc1)c1ccc(OCC(=O)NC2CC2)cc1 (centres undefined),-107
11,COc1ccc(CN2C[C@H]3CC[C@](O)(c4ccc(C)cn4)[C@H]3C2)c(F)c1,17.3
12,CCOCCC1(C(=O)N2CCCC(c3ncc[nH]3)C2)CCCC1 (centres undefined),-71.1
13,O=C(c1ccsc1)N1C[C@H]2CCC[C@@]2(COCc2cccnc2)C1,-29.9
14,Cc1cnc(C(=O)N2Cc3cc(Cl)ccc3OC3(CCOCC3)C2)cn1,-30.5
15,CCS(=O)(=O)CCNC1CCN(c2nc3ccc(Cl)cc3s2)CC1,-52
16,Cc1nc(CNC(=O)Nc2ccc3c(c2)CCCC(=O)N3)sc1C,-39.6
17,c1cnn(CC2CCCN2Cc2cn3ccsc3n2)c1 (centres undefined),64.9
18,O=C(NC1CC(F)(F)C1)[C@]12COC[C@H]1CN(Cc1ccccc1)C2,-96
19,CCOC1COC2(CCN(c3ccccn3)CC2)C1 (centres undefined),-0.961
20,CC(=O)N1CCC(c2n[nH]cc2-c2ccnc(N)c2)C1 (centres undefined),-13.8
21,COc1ccc(CN2CCCC(N3CCCC3)C2)cc1Cn1cncn1 (centres undefined),-34.2
22,Cc1ncc(CN2CCOCC2)c2cc(C(=O)c3ccc(Br)cc3)oc12,-2.54
23,Cc1nc2ccccn2c1CC(=O)N[C@@H]1CC[C@@H](N2CCOCC2)[C@@H]1O,-72.5
24,COc1ccccc1C1(CNc2nnc(C)c(C)c2C#N)CCOCC1,3.69
25,CCS(=O)(=O)N1Cc2ccccc2CC1C(=O)OCc1cc(C)no1 (centres undefined),-132
26,COc1ccccc1C(=O)Nc1ccc(OC2CCN(C)CC2)cc1,64.2

row,Structure (SMILES),INHIBITION [%]
1,Clc1cccc(C(CNCc2ccccn2)N2CCOCC2)c1 (centres undefined),53.1
2,Cc1nnc(CN2C[C@@H]3CC[C@H]2CN(C2Cc4ccccc4C2)C3)o1,38.4
3,CCOC(=O)CC1(Nc2nc(C)nc3c2cnn3C)CCCCC1,-25.2
4,COc1cc(CNCc2c(C(C)C)nn(C)c2N(C)C)ccn1,-67.4
5,CCc1ccccc1OCC(=O)Nc1ccnc(OCCN(C)C)c1,59.7
6,CC(C)(C)n1ncc2c1CCCC2NCc1ccc2c(c1)CCO2 (centres undefined),-0.776
7,CC(=O)N1CCC(NC(=O)N(C)Cc2c(C)noc2C)CC1,51.4
8,Cc1ccc(N2CCC3(CN(Cc4ccncc4)CCC3(F)F)C2)nn1 (centres undefined),-5.89
9,COCCN1CCO[C@@H]2CN(C(=O)Cc3ccc(F)cc3)CC[C@@H]2C1,12
10,CC1CCCN(CCNC(=O)c2ccn(-c3cccc(F)c3)n2)C1 (centres undefined),68
11,CCc1nc(CC(=O)N2CCn3c(nnc3C(C)C)C2)cs1,-56.3
12,COc1cc(CN2CCCC2c2cccc(F)c2)cc(OC)c1OC (centres undefined),28.2
13,CCc1c(C)nc2ccccc2c1N1CCC(O)CC1,0.854
14,Cn1nc(C2CCCN(Cc3ccc(F)cc3F)C2)c2nccnc21 (centres undefined),-79
15,Cc1nn(CC(F)F)c2c1c(C(F)F)cc(=O)n2CC(=O)O,-111.45
16,N#CCCN(C(=O)CN1CCCC1c1ccccc1Cl)c1ccccc1 (centres undefined),40.4
17,CC(C)CCN1CCc2nc(N3CCOCC3)nc(NC(C)C)c2C1,8.26
18,COc1ccc(NC2(C(=O)N3CCCn4cncc4C3)CCCC2)cc1,45
19,Cc1cccc(N2CC3(CCN(Cc4nccn4C)C3)CC2=O)c1 (centres undefined),-54.9
20,Cc1[nH]/c(=N\C(=O)c2csc(NCC(C)C)n2)sc1C,-31.9
21,COC(=O)c1ccc(S(=O)(=O)NC2CNC(=O)C2)cc1 (centres undefined),-28.8
22,Cc1nn(C)c2c(NCc3ccc(F)cc3)nc(C3CC3)nc12,40.3
23,CN(CCc1ccncc1)CCc1nccs1,-102
24,Cc1ccc2nc(C3CCCN3Cc3scnc3C)[nH]c2c1 (centres undefined),-84.1
25,CN(C)C[C@H]1OC[C@@H]2CCN(S(=O)(=O)c3ccccc3)C[C@@H]21,-3.11
26,Cc1ccc(C(C)N(C)Cc2nc3c(cnn3C)c(=O)[nH]2)cc1 (centres undefined),-137

row,Structure (SMILES),INHIBITION [%]
1,Cc1cccc(-c2nccnc2C2CCN(C)CC2)c1C,54.2
2,O=C(CCNC(=O)c1cccc(OC(F)F)c1)Nc1cccnc1,-128
3,Cc1ccc2nc(C)cc(NCCNS(=O)(=O)c3cccnc3)c2c1,62.9
4,COC(=O)c1cccn1C1CCN(Cc2cnc3ccccn23)CC1,-55.1
5,CN(C)c1ccc(C(=O)N2CCC(c3cc4cnccc4[nH]3)CC2)cc1,29.8
6,COc1ccc(NS(=O)(=O)C=c2[nH]c(=O)n3cccc3c2=O)cc1Cl,-76.2
7,CN(Cc1ccco1)C1CCC12CCN(C(=O)c1ccnnc1)CC2 (centres undefined),53.3
8,COc1ccc(-n2cnnc2SCC(=O)N(C)C(C)C)cn1,-60.2
9,CCc1ccc(CN(C/C=C/c2ccccc2)CCOC)nc1,54.8
10,Cc1csc2ncnc(N3CCC(Cn4cc(C(C)(C)O)nn4)CC3)c12,-46.7
11,O=C(c1ccsc1)N1C[C@@H]2OCCN(CCN3CCCC3)[C@@H]2C1,-116
12,CC(C)c1ncc2c(n1)CN(c1ncnc3[nH]ccc13)CC2,4.74
13,O=C(c1cccnc1)N1CCC2(CCN(C(=O)N3CCCC3)CC2)C1,-71.7
14,Cc1ccc(CN2CC[C@@H]3OCCN(Cc4ccncc4)[C@H]3CC2)s1,34.9
15,COCCOCC1(CNC(=O)c2ccc(OC)cc2)C[C@@H](O)[C@@H](O)C1 (some centres undefined),-102
16,COCC(=O)N(C)Cc1ccc(F)c(F)c1,-52.4
17,Nc1nc2cn(C3CCCC3)c(=O)c-2c[nH]1,69.9
18,Cn1ncc2c(N[C@H]3CCCC[C@@H]3O)nc(C(C)(C)C)nc21,-65.3
19,Cc1oc(C)c(C(=O)NCc2ccccn2)c1C,-148
20,CCc1nnsc1C(=O)NCc1nnc2n1CCC2,-217
21,CN([C@@H]1CC[C@@H](N2CCOCC2)[C@@H]1O)S(=O)(=O)c1ccccc1,-97.1
22,CC1(C)CC(N(Cc2ccccc2)Cc2cccnc2)CC(C)(C)N1,54.6
23,c1cc(-c2cnccn2)cc(-c2ccn(CCN3CCCC3)n2)c1,69.1
24,CC(C)c1cc(C(=O)NCCN2CCOCC2)nc(N2CCCC2)n1,-70.3
25,COc1cccc(N2CCN(Cc3nccn3C(C)C)CC2=O)c1,-72.4
26,O=C(c1cc[nH]n1)N1CCc2onc(COc3cccnc3)c2C1,-33.4

row,Structure (SMILES),INHIBITION [%]
1,c1ccc(Oc2ccc(OC34CCCN(CC3)C4)cc2)cc1 (centres undefined),40.7
2,COc1ccccc1C1(CNc2cn[nH]c(=O)c2Cl)CCOCC1,-28.1
3,COCCN1CCC(c2nc3ccc(NC4CCC4)cn3n2)CC1,-2.13
4,Cc1cc(C(=O)N2CCCC(N3CCNC3=O)C2)nn1C(C)(C)C (centres undefined),-37.9
5,Nc1cc(-c2c[nH]nc2C2CCN(C(=O)C3CCCC3)C2)ccn1 (centres undefined),-27.3
6,CN1Cc2nc[nH]c2C[C@H]1C(=O)NC1CCCCC1,53
7,CCOCCN1CCN(Cc2nc(CC(C)C)no2)CC1,18.6
8,O=C(O)c1cc(S(=O)(=O)Nc2ccc(F)cc2F)cc2c1OCCO2,-20.9
9,c1cnc(N2CCC3(CCN(CC4CCOC4)CC3)C2)nc1 (centres undefined),-14.7
10,Cc1cc(C)c(CN2CCCC23Cc2ccccc2CNC3=O)c(C)c1 (centres undefined),8.96
11,Cc1ccc(-c2nc(CCNC(=O)NC3CCC(O)CC3)co2)cc1 (centres undefined),-137
12,Cc1cc(C)cc(CN2C[C@@H]3OCCN(CC(=O)N(C)C)[C@@H]3C2)c1,-93.1
13,Cn1cc(N2CCC3(CCCN(Cc4ccc(F)cc4)C3)C2=O)cn1 (centres undefined),-69.1
14,CCOCCN1CCN(Cc2cccc(C(=O)N(C)C)c2)CC1,-117
15,CC1CCCCN1CCNC(=O)c1ccn(-c2ccc(F)cc2)n1 (centres undefined),34.6
16,Cc1cc(-n2cccn2)ccc1CN1C[C@@H](CN(C)C)[C@@H](CO)C1,51.7
17,CC(C)Oc1ccc(CNC(=O)NCc2ccncc2)cc1F,-9.03
18,CCN(CCO)Cc1ccc(Br)c2cccnc12,54.2
19,c1ccc(CN2CCCC2)c(CNc2cncc3nnnn23)c1,61.4
20,CN(C)c1cc(C(=O)N2CCCCC2Cn2cccn2)ccn1 (centres undefined),-202
21,CN1CCS(=O)(=O)[C@@H]2CCN(C(=O)c3ccccc3)CC[C@@H]21,-102
22,Cc1cc(C(=O)N2CCCC(N3CCCCCC3)C2)nn1C(C)(C)C (centres undefined),55.5
23,CSC(C)(C)CNC(=O)NC1CCN(CC=C(C)C)CC1,-10.7
24,CCCC(C)NC1CCN(c2ccc(-n3ccnc3C)cc2)CC1 (centres undefined),52.3
25,Cc1nnc(NCC2(c3ccccc3)CCC2)c(C#N)c1C,-32.2
26,CCc1cc(N(C)Cc2noc(CC(C)C)n2)ncn1,-78.3
